According to PubChem BioAssay (Tox21):
Records with an inconclusive call do not appear. Entries that show only a call come without a potency. Activity calls are given as the source filed them. The call rests on the fitted dose curve; in most records, active means well fitted cell-killing curve with a large enough effect in the repeat runs; inconclusive means weak or mixed curves, or effect the other way; inactive means flat fitted curve, though single readings scatter.

Experiment: qHTS assay to identify small molecule antagonists of the constitutive androstane receptor (CAR) signaling pathway - cell viability counter screen (AID 1224837); further: nearly all actives have a fitted effect of over 45% in size
Settings: HepG2-CYP2B6-hCAR viability, CellTiter-Fluor, 23 h, co-treated with 50 nM CITCO; series mostly up to 92.4 µM
Summary of the method: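 HepG2-CYP2B6-hCAR cells, 2500/well, 4 hr pre-incubation; compound titration, 15 conc.; CITCO 50 nM final; 23 hr, 37 C/5% CO2; CellTiter-Fluor, fluorescence intensity.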
Potency means the concentration at half of the fitted maximal effect.

Row | Compound | Potency
1 | COC(C)COC(C)COC(C)CO (stereo unspecified) | inactive
2 | C[C@]12CCC(=O)C=C1CC[C@@H]1[C@@H]2C(=O)C[C@@]2(C)[C@H]1CC[C@]2(O)C(=O)CO | inactive
3 | Cc1cccc([N+](=O)[O-])c1C | inactive
4 | CCC(C)c1ccccc1O (stereo unspecified) | inactive
5 | O=C(c1ccccc1)c1ccccc1O | inactive
6 | Brc1cc(Oc2cc(Br)c(Br)c(Br)c2Br)c(Br)c(Br)c1Br | inactive
7 | CC1=CC2C3CC(C=C3C)C2C1 (stereo unspecified) | inactive
8 | Nc1ncn([C@@H]2O[C@H](CO)[C@@H](O)[C@H]2O)c(=O)n1 | 4.86 µM (active)
9 | OC(CCl)CCl | inactive
10 | CCC(C)CO (stereo unspecified) | inactive
11 | Cc1ccc2c(n1)Oc1ccc(C(C)C(=O)OCC(=O)N(C)C)cc1C2 (stereo unspecified) | inactive
12 | O=C(/C=C/c1ccccc1)OCc1ccccc1 | inactive
13 | C#C[C@]1(O)CC[C@H]2[C@@H]3CCc4cc(OC)ccc4[C@H]3CC[C@@]21C | inactive
14 | Cc1cccc(N(C)C(=S)Oc2ccc3ccccc3c2)c1 | inactive
15 | CC(C(=O)O)c1cccc(C(=O)c2ccccc2)c1 (stereo unspecified) | inactive
16 | Cc1c(OCC(F)(F)F)ccnc1CS(=O)c1nc2ccccc2[nH]1 (stereo unspecified) | inactive
17 | Clc1nc(Cl)c(Cl)c(Cl)c1Cl | inactive
18 | O=C(Nc1ccc(Cl)cc1)Nc1ccc(Cl)c(Cl)c1 | 15.4 µM (active)
19 | O=CCc1ccccc1 | inactive
20 | OC1CCCCCCCCCCC1 | inactive
21 | OC[C@H]1O[C@@H]2O[C@H]3[C@H](O)[C@@H](O)[C@@H](O[C@H]4[C@H](O)[C@@H](O)[C@@H](O[C@H]5[C@H](O)[C@@H](O)[C@@H](O[C@H]6[C@H](O)[C@@H](O)[C@@H](O[C@H]7[C@H](O)[C@@H](O)[C@@H](O[C@H]8[C@H](O)[C@@H](O)[C@@H](O[C@H]1[C@H](O)[C@H]2O)O[C@@H]8CO)O[C@@H]7CO)O[C@@H]6CO)O[C@@H]5CO)O[C@@H]4CO)O[C@@H]3CO | inactive
